Screen size: about 63,000 compounds; about 1,100 (1.7%) were called active.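 How the source made its calls: active means compounds whose percent cytotoxicity in the single-dose primary screen, scaled between solvent and toxic-drug controls, exceeds 50; inactive means the rest.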 What follows is part of a selection rich in actives, with near analogues and random picks from the rest. Potency and affinity values are given separately.

The assay can be described thus: cytotoxicity in KRAS-transformed pancreatic duct cells, primary screen, cell-based, fluorescence, HTS (AID 431).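 Further: 0% = DMSO solvent wells and 100% = doxorubicin-treated wells.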 The following applies: HPDE-C7K KRASV12 cells, Alamar Blue viability, 48 h; at 10 µM; active compounds read high.
Consider `COCCn1nnnc1CN1CCC(NC(=O)c2ccc(Br)cc2)CC1`, for which the cytotoxicity was -2.4% (inactive).
To `Cn1c(C(=O)OCC(=O)NCc2cccs2)cc2sccc21` belongs -3.4% (inactive); to `O=C(CCCOc1ccc(Cl)cc1Cl)N1CCN(c2ccccn2)CC1`, 1.2% (inactive).
Under `COc1ccc(C(=O)C(c2ccccc2)N2CCOCC2)cc1` (stereo not given) stands -2.4% (inactive).
To `C=CCNc1nc(-c2sc(NC(=O)CC)nc2C)cs1` belongs 31.5% (inactive).
As to `Cc1ccccc1S(=O)(=O)Cc1ccc(C(=O)N2CCN(c3ncccn3)CC2)o1`, the cytotoxicity is -21.5% (inactive).
To `COc1cc(S(=O)(=O)N2CCCC3(CCCCC3)C2)ccc1-n1cnnn1` belongs 76% (active); to `O=C(Nc1ccccc1N1CCN(C(=O)c2ccc(Cl)cc2)CC1)c1cc2ccccc2o1`, 13.1% (inactive); to `COC(=O)c1ccc(CSc2nnc(Nc3ccccc3OC)s2)o1`, 44.9% (inactive).
With `CCSc1nnc(NC(=O)CSc2nnc(Cc3cccn3C)n2-c2ccc(C)cc2)s1`, the cytotoxicity was 50.6% (active).
To `O=C(Cc1ccc(Cl)cc1)Nc1ccc(N2CCN(C(=O)c3ccco3)CC2)c(Cl)c1` belongs 21.6% (inactive); to `CSc1nc(N)nc(SCC(=O)OC(C)C)c1C#N`, -1.2% (inactive).
To `CC(C)CC(=O)Nc1ccccc1N1CCCC1` belongs -13.9% (inactive).
To `COC(=O)C1=C(C)OC(N)=C(C#N)C1C1CCCCC1` (stereo not given) belongs -11.1% (inactive); to `CC(C)c1ccc2oc(-c3cc(N)ccc3O)nc2c1`, 51.5% (active).
Take `Cc1cc(C(=O)Nc2sc3c(c2C#N)CCC3)no1`: the cytotoxicity is 36.4% (inactive).
`CCOC(=O)CC(=O)CSc1nc(N)c(C#N)c(-c2ccc(Cl)cc2)c1C#N`: the cytotoxicity was 68.4% (active).
Under `Cc1nn(-c2ccccc2)c2nc(N)c(C#N)c(-c3ccc(F)cc3)c12` stands 10.8% (inactive).
Consider `O=C(COC(=O)CCC1CCCC1)Nc1ccc(Cl)cn1`, for which the cytotoxicity was -7.1% (inactive).
Under `O=C(Nc1nc(-c2ccc3c(c2)OCO3)cs1)C1CC1` stands -0.9% (inactive); under `CC1CCN(c2nnc(N3CCC(C)CC3)c3ccccc23)CC1`, -2.9% (inactive).
Under `O=S(=O)(/C=C/c1ccccc1)n1cnc2ccccc21` stands 40.1% (inactive); under `CCOc1cccc(OCCOCCN2CCCC2)c1`, -6.3% (inactive).
Under `OCCN(CC(O)Cn1ccc2ccccc21)CC(O)Cn1ccc2ccccc21` (stereo not given) stands 29.1% (inactive).
On to `C/C=C(\CS(=O)(=O)c1ccccc1)S(=O)(=O)c1ccccc1`, for which the cytotoxicity was 42.2% (inactive).
For the compound `COc1ccc(S(=O)(=O)Cc2ccc(C(=O)NCCCN(C)c3ccccc3)o2)cc1`, the cytotoxicity is 2.5% (inactive).
To `CC(=O)Oc1ccc(N2C(=O)CCC2=O)cc1` belongs -3.8% (inactive); to `O=C(Nc1ncnc2sc3c(c12)CCC3)c1ccco1`, 10.7% (inactive).
Take `CCOC(=O)c1cnc(=O)[nH]c1C`: the cytotoxicity is 1.1% (inactive).
As to `CCCCN(Cc1ccccc1)c1ncnc2nc[nH]c12`, the cytotoxicity was 6.8% (inactive).
Under `COc1ccccc1C1C=C(c2ccccc2)Nc2nnnn21` (stereo not given) stands 25.4% (inactive).
To `Cc1ccc(C(=O)Nc2cccc(C(=O)NCc3ccco3)c2)cc1` belongs 66.2% (active); to `CCCCOc1ccc(C(=O)OC2CC(C)N(C)CC2C)cc1` (stereo not given), 81.6% (active); to `COc1cc(NC(=O)Nc2ccccc2)c(OC)cc1NC(=O)CN1CCCCC1`, -3.3% (inactive).
On to `Cc1ccccc1-c1nc(CS(=O)(=O)CC(=O)NCc2ccc3c(c2)OCO3)c(C)o1`, for which the cytotoxicity was 14.4% (inactive).
To `CCOC(=O)c1[nH]c(C)c(C(=O)Nc2ccccc2C)c1C` belongs 45.7% (inactive); to `O=C(NCCN1C(=O)C2C3C=CC(C3)C2C1=O)Nc1ccc(Br)cc1` (stereo not given), 8.1% (inactive); to `C=C1[C@@H](C)C2[C@H](Cc3ccccc3)NC(=O)[C@]23OC(=O)CC[C@H](O)CCC[C@H](C)C/C=C/[C@H]3[C@@H]1O` (stereo not given in full), 59.8% (active).
To `COc1ccc(C2C(C(C)=O)=C(C)Nc3ncnn32)cc1OC` (stereo not given) belongs -18.7% (inactive); to `O=C(Nc1cc(C(F)(F)F)ccc1N1CCOCC1)c1ccco1`, -2.4% (inactive).
Under `COC(=O)C(NC(=O)c1ccccc1)=C(C)C` stands -16.9% (inactive); under `Cc1ccc(C(C)NC(=O)c2c(C)noc2C)cc1C` (stereo not given), -2.1% (inactive); under `COc1ccc2c(c1)c1ncnc(N3CCN(Cc4ccc5c(c4)OCO5)CC3)c1n2C`, 43.1% (inactive).
In the case of `c1ccc2c(c1)[nH]c1c(NCC3CCCO3)ncnc12` (stereo not given), the cytotoxicity was 6.1% (inactive).
To `C=C(C)COc1ccc(-c2[nH]ncc2-c2ccc(OC)c(OC)c2)c(O)c1` belongs 4.1% (inactive); to `COc1ccc(NC(=O)C(c2ccccc2)N(C)C(=O)c2cnccn2)cc1` (stereo not given), -2.6% (inactive); to `CCCCCn1c(N)c(C#N)c2nc3ccccc3nc21`, 2.3% (inactive).
In the case of `COc1ccc(NS(=O)(=O)c2ccc(O)c(C(=O)OCC(=O)N3CC(C)OC(C)C3)c2)cc1` (stereo not given), the cytotoxicity is 11.2% (inactive).
With `O=C(CN1CCOCC1)NCc1ccccc1`, the cytotoxicity is -11.4% (inactive).
Under `CN1CCN(c2nc(N3CCN(CCO)CC3)nc3ccccc23)CC1` stands 8.2% (inactive).
To `CCOc1ccc(-c2cc(C(=O)N3CCN(C)CC3)c3ccccc3n2)cc1` belongs -12.4% (inactive).
To `N#Cc1c2n(cnc1=O)CCCCC2` belongs 0% (inactive); to `COc1ccc(OC)c(S(=O)(=O)N(C)CC(=O)N2CCN(c3cccc(Cl)c3)CC2)c1`, -14.2% (inactive).
On to `C/C=C/c1ccc(OC)c(OC(C)=O)c1`, for which the cytotoxicity is 1.5% (inactive).
As for `Cc1ccccc1S(=O)(=O)Cc1ccc(C(=O)NCCN2CCN(Cc3ccccc3)CC2)o1`, the cytotoxicity is 3.7% (inactive).
Under `O=C1c2[nH]nc(-c3ccccc3O)c2C(c2cccc(Cl)c2)N1CC1CCCO1` (stereo not given) stands 38.2% (inactive); under `Cc1cc(OCCOCCN(C)CCO)cc(C)c1Cl`, 16.8% (inactive).
Under `CCOc1cccc(C(=O)Nc2ccc(N(CC)CC)cc2)c1` stands 87.5% (active).
To `Cc1cc(NC(=O)CCCS(=O)(=O)c2nc(-c3cccs3)cc(C(F)(F)F)n2)no1` belongs 4.1% (inactive); to `O=C(C1CCN(S(=O)(=O)c2cccnc2)CC1)N1CCN(C2CCCC2)CC1`, -8.1% (inactive).

For the origin of these results see PubChem BioAssay AID431 (Sanford-Burnham Center for Chemical Genomics, 2006).
